# Assay results as given in PubChem BioAssay.
# Inconclusive results are not listed. Activity calls are given as the source filed them. Unless noted, no cut-off is given here; in the data, nearly all actives have AC50 up to about 26 µM.
# Key:
# [1] = growth inhibition of DIPG glioma cells, dose response, cell-based, SU-DIPG-XVII, MIPE5.0, CellTiter-Glo, qHTS (AID 1347060); conditions: SU-DIPG-XVII viability, CellTiter-Glo ATP luminescence;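 for AC50: cells exposed to compound for 48 hours before viability readout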
# [2] = growth inhibition of DIPG glioma cells, dose response, cell-based, SU-DIPG-XIII, MIPE4.0, CellTiter-Glo, qHTS (AID 1347061; cut-off not given, nearly all actives have AC50 up to about 37 µM;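 note: cells exposed to compound for 48 hours before readout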); conditions: SU-DIPG-XIII viability, CellTiter-Glo ATP luminescence
# [3] = growth inhibition of DIPG glioma cells, dose response, cell-based, JHH-DIPG-1, MIPE4.0, CellTiter-Glo, qHTS (AID 1347062; cut-off not given, nearly all actives have AC50 up to about 27 µM;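 for AC50: cells exposed to compound for two days before readout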); conditions: JHH-DIPG-1 viability, CellTiter-Glo ATP luminescence
# [4] = growth inhibition of DIPG glioma cells, dose response, cell-based, SU-DIPG-IV, MIPE4.0, CellTiter-Glo, qHTS (AID 1347063; cut-off not given, nearly all actives have AC50 up to about 30 µM;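 note: compound exposure lasted 48 hours before the viability readout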); conditions: SU-DIPG-IV viability, CellTiter-Glo ATP luminescence
# [5] = growth inhibition of DIPG glioma cells, dose response, cell-based, SU-DIPG-XIII, MIPE5.0, CellTiter-Glo, qHTS (AID 1347064; cut-off not given, nearly all actives have AC50 up to about 23 µM;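 for AC50: cells exposed to compound for 48 hours before the viability read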); conditions: SU-DIPG-XIII viability, CellTiter-Glo ATP luminescence
# [6] = viability loss in pontine glioma line – cell-based, SU-DIPG-XXV, MIPE5.0, CellTiter-Glo, qHTS, dose response (AID 1347065); conditions: CellTiter-Glo ATP luminescence;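 note: cells exposed to compound for 48 hours before ATP readout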
# [7] = SU-DIPG-VI glioma cell viability, MIPE4.0 library, CellTiter-Glo luminescence, qHTS (AID 1347066; cut-off not given, nearly all actives have AC50 up to about 30 µM;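 note: cells exposed to compound for 48 hours before readout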); conditions: CellTiter-Glo ATP luminescence
# [8] = JHH-DIPG-1 glioma cell viability, MIPE5.0 library, CellTiter-Glo luminescence, qHTS (AID 1347067); conditions: JHH-DIPG-1 glioma viability, CellTiter-Glo ATP luminescence;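 note: cells exposed to compound for 48 hours before readout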
# [9] = SU-DIPG-XXV glioma cell viability, MIPE5.0 library, qHTS (AID 1347068; cut-off not given, nearly all actives have IC50 up to about 30 µM;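 for IC50: cells exposed to compound for 48 hours before viability readout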)
# [10] = sensitizers of A549 cells to miR-34 induction, primary screen, imaging, A549 dox-inducible miR-34, nuclei and caspase counts (AID 1347080;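 active = compounds whose cell count with miR-34 switched on is under 0.7 times the count with it off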); conditions: A549 miR-34 inducible, Hoechst nuclei count, 48 h
# [11] = survival rescue of mitochondrial mutant cells in low glucose, primary screen, MELAS cybrids, Rieske KO mouse fibroblasts, CellTiter-Glo (AID 1508586;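 active = mean z-score across replicates of 1.96 or higher in either the MELAS or the Rieske mutant cell line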;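 note: z relative to plate mean and SD of compound and empty wells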)
# [12] = LFS_MB_P medulloblastoma growth inhibition, cell-based, chromothripsis tumors, cisplatin or BGB combos (AID 1671449; in the data active = inhibition above about 80%;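 note: cells exposed for 96 hours; 0% = vehicle DMSO and 100% = killing by high DMSO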); conditions: LFS_MB_P medulloblastoma cells
# [13] = HDN33 neuroblastoma growth inhibition, cell-based, chromothripsis tumors, cisplatin or BGB combos (AID 1671450; in the data active = inhibition above about 80%;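 note: cells exposed to compound for four days; 0% = vehicle DMSO and 100% = cell killing by high DMSO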); conditions: HDN33 neuroblastoma cells, stronger effect = higher value
# [14] = ICB984 medulloblastoma cell growth inhibition, synergistic combos for chromothripsis tumors, cisplatin or BGB combos (AID 1671451; call rule not given here;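 note: cells exposed for 96 hours before readout; 0% = vehicle DMSO and 100% = killing by high DMSO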); conditions: ICB984 medulloblastoma cells, drug combinations, stronger effect = higher value
# [15] = HTB85 osteosarcoma cell growth inhibition, synergistic combos for chromothripsis tumors, BGB or cisplatin IC20 combos (AID 1671453; in the data active = inhibition above about 80%;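 note: cells exposed for 96 hours before readout; 0% = vehicle DMSO and 100% = high DMSO killing control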); conditions: HTB85 osteosarcoma cells, drug combinations, stronger effect = higher value
# [16] = MDA-MB-436 breast carcinoma cell growth inhibition, synergistic combos for chromothripsis tumors, BGB or cisplatin combos (AID 1671458; call rule not given here;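 note: cells exposed for 96 hours; 0% = vehicle DMSO and 100% = killing by high DMSO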); conditions: MDA-MB-436 breast carcinoma growth inhibition, drug combinations, stronger effect = higher value
# [17] = growth inhibition of BT084 medulloblastoma cells, cell-based, ICGC_MB145, cisplatin and BGB IC40 combos (AID 1671461; in the data active = inhibition above about 80%;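 note: cells exposed to drugs for 96 hours; 0% = vehicle DMSO and 100% = high DMSO full killing control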); conditions: drug combinations, stronger effect = higher value
# [18] = growth inhibition of RCMB18 medulloblastoma cells, cell-based, cisplatin and BGB IC40 combos (AID 1671462; in the data active = inhibition above about 80%;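 note: cells exposed to compound for four days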); conditions: stronger effect = higher value
# [19] = stronger effect = lower value, cell number ratio, induced over uninduced
# [20] = measured here: relative caspase fold change +Dox/-Dox
# [21] = measured here: total cells with miR-34 induction, stronger effect = lower value
# [22] = measured here: total cells without miR-34 induction
# [23] = MELAS cybrid survival, CellTiter-Glo 48 h, stronger effect = higher value
# [24] = Rieske KO mouse fibroblast survival, CellTiter-Glo 72 h
smiles,measurement,setting,value
Nc1ncnc2c1c(-c1cnc3[nH]ccc3c1)nn2C1CCCC1,AC50,[1],934 nM (active)
same,AC50,[2],3720 nM (active)
same,AC50,[3],6620 nM (active)
same,AC50,[4],296 nM (active)
same,AC50,[5],1320 nM (active)
same,AC50,[6],661 nM (active)
same,AC50,[7],4690 nM (active)
same,AC50,[8],1660 nM (active)
same,IC50,[9],1660 nM (active)
same,fold change,[10]; [19],0.933 (inactive)
same,fold change,[10]; [20],0.447
same,cell count,[10]; [21],1360
same,cell count,[10]; [22],1460
same,z-score,[11]; [23],2.61 (active)
same,z-score,[11]; [24],-3.58
same,inhibition,"[12]; at 0.5 µM, stronger effect = higher value",-21.6% (inactive)
same,inhibition,"[12]; measured here: combination with BGB IC20, at 0.005 µM",-12.8%
same,inhibition,"[12]; measured here: combination with BGB IC40, at 0.005 µM",-34.4%
same,inhibition,"[12]; measured here: combination with BGB IC40, at 0.05 µM",-33.1%
same,inhibition,"[12]; measured here: combination with cisplatin, at 0.5 µM, stronger effect = higher value",-37.9%
same,inhibition,"[12]; measured here: combination with cisplatin, at 5 µM, stronger effect = higher value",101%
same,inhibition,"[13]; BGB combo, at 5 µM",93.7%
same,inhibition,[13]; at 0.5 µM,34.8% (inactive)
same,inhibition,"[13]; cisplatin combo, at 5 µM",89.8%
same,inhibition,"[13]; measured here: with BGB IC20 combination, at 0.5 µM",27.9%
same,inhibition,"[13]; measured here: with cisplatin IC20 combination, at 0.5 µM",38.9%
same,inhibition,"[13]; single agent, at 5 µM",94.1%
same,inhibition,"[14]; BGB IC20 combo, at 0.005 µM",3.47%
same,inhibition,"[14]; BGB IC40 combo, at 0.005 µM",0.136%
same,inhibition,"[14]; BGB IC40 combo, at 0.05 µM",75.2%
same,inhibition,[14]; at 0.5 µM,-26.8% (inactive)
same,inhibition,"[14]; cisplatin combo, at 0.05 µM",74.3%
same,inhibition,"[14]; cisplatin combo, at 0.5 µM",-46.2%
same,inhibition,"[14]; cisplatin combo, at 5 µM",-4.06%
same,inhibition,"[14]; measured here: 5 uM single agent, at 5 µM",-4.21%
same,inhibition,[15]; at 0.5 µM,49.5% (inactive)
same,inhibition,"[15]; measured here: with BGB IC20, at 0.5 µM",55.4%
same,inhibition,"[15]; measured here: with BGB IC20, at 5 µM",97.6%
same,inhibition,"[15]; measured here: with cisplatin IC20, at 0.5 µM",38.8%
same,inhibition,"[15]; measured here: with cisplatin IC20, at 5 µM",94.1%
same,inhibition,"[15]; single agent, at 5 µM",95.9%
same,inhibition,[16]; at 0.5 µM,-11.6% (inactive)
same,inhibition,"[16]; measured here: BGB combination, at 0.5 µM",0.573%
same,inhibition,"[16]; measured here: BGB combination, at 5 µM",42.9%
same,inhibition,"[16]; measured here: cisplatin combination, at 0.5 µM",-39.3%
same,inhibition,"[16]; measured here: cisplatin combination, at 5 µM",36.2%
same,inhibition,[17]; at 0.5 µM,26.7% (inactive)
same,inhibition,"[17]; cisplatin combination, at 0.5 µM",42.3%
same,inhibition,"[17]; cisplatin combination, at 5 µM",38.7%
same,inhibition,"[17]; measured here: BGB IC40 combination 0.05 uM, at 0.05 µM",-23%
same,inhibition,"[17]; single agent, at 5 µM",59.1%
same,inhibition,[18]; at 0.5 µM,1.21% (inactive)
same,inhibition,"[18]; cisplatin combo, at 5 µM",73.6%
same,inhibition,"[18]; measured here: BGB IC40 combination, at 0.05 µM",-7.03%
same,inhibition,"[18]; measured here: combination with cisplatin, at 0.5 µM",-23.9%
same,inhibition,"[18]; single agent, at 5 µM",64.6%
CC[C@H](CC[C@@H](C)[C@H]1CC[C@H]2[C@@H]3CC=C4C[C@@H](O)CC[C@]4(C)[C@H]3CC[C@]12C)C(C)C,outcome,[1],inactive
same,outcome,[2],inactive
same,outcome,[3],inactive
same,outcome,[4],inactive
same,outcome,[5],inactive
same,outcome,[6],inactive
same,outcome,[7],inactive
same,outcome,[8],inactive
same,outcome,[9],inactive
same,fold change,[10]; [19],0.94 (inactive)
same,fold change,[10]; [20],0.534
same,cell count,[10]; [21],8770
same,cell count,[10]; [22],9330
CC1(C)CC(=O)c2c(C(F)(F)F)nn(-c3ccc(C(N)=O)c(NC4CCC(O)CC4)c3)c2C1 (centres undefined),AC50,[1],118 nM (active)
same,AC50,[2],469 nM (active)
same,AC50,[3],166 nM (active)
same,AC50,[4],132 nM (active)
same,AC50,[5],148 nM (active)
same,AC50,[6],105 nM (active)
same,AC50,[7],148 nM (active)
same,AC50,[8],118 nM (active)
same,IC50,[9],186 nM (active)
same,fold change,[10]; [19],0.978 (inactive)
same,fold change,[10]; [20],0.783
same,cell count,[10]; [21],3040
same,cell count,[10]; [22],3110
same,z-score,[11]; [23],2.87 (active)
same,z-score,[11]; [24],-1.99
